Screens from PubChem BioAssay.
Hits are enriched below; roughly 9% of the tested compounds scored in any of these assays.
G9a block: inhibitors of human histone lysine methyltransferase G9a; Q96KQ7; G9a H3K9 monomethylation, AlphaScreen, 2 h; Potency, µM (top dose mostly 102 µM), for inactives: top-dose activity, negative = inhibition, usual class: inhibitors; 350,000 compounds, 8.8% hits; further: on the % scale 0 is the no-effect control and ±100 the full control effect; nearly all actives have a fitted effect of over 75% in size
Target sequence (Q96KQ7 913-1193 limits assumed): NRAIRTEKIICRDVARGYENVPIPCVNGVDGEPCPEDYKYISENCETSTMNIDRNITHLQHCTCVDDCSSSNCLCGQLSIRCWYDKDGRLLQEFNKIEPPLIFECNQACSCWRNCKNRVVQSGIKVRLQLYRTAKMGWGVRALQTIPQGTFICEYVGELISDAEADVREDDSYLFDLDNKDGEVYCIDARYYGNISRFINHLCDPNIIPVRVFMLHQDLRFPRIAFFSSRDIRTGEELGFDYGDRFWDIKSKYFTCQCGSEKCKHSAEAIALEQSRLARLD
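Enzyme 20 nM + cpd, 15 min RT; add b-H3K9 pep 500 nM / SAM 20 uM; 2 h RT; anti-H3K9me1 Ab 0.5 ug/mL + SA donor / anti-rabbit acceptor beads 20 ug/mL each, 10 min; AlphaScreen read.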
HP1b binding inh: blocks HP1-beta chromodomain binding to methylated histone tails; AlphaScreen HP1-beta / biotin-H3K9me3 peptide binding; 390,000 compounds, 0.56% hits; Potency, µM (titrated, usually from 114 µM), for the others: at the top dose activity change, negative = inhibition, usual class: inhibitors; further: nearly all actives have a fitted effect of over 70% in size
Target sequence (P83916 whole entry, looked up): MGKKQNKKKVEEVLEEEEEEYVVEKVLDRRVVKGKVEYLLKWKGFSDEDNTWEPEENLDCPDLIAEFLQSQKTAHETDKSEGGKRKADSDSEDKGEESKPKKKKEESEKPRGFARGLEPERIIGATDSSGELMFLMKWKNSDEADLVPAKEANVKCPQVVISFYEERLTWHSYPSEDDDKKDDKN
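AlphaScreen: HP1-beta (50 nM) preformed 30 min with biotin-H3(1-18)K9me3 peptide (50 nM) in PBS pH 7.4, 0.01% Tween-20. Compound added for 30 min at RT, then streptavidin donor/nickel chelate acceptor beads (10 ug/mL) for 30 min.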
ALOX12 inh: inhibitors of human 12S-lipoxygenase ALOX12; AID 1671190; P18054; purified 12hLO, xylenol orange hydroperoxide absorbance; Potency, µM (highest dose often 108 µM), without a hit: at the highest dose activity change, negative = inhibition, most hits filed as inhibitors; 580,000 compounds, 1.1% hits; further: on the % scale 0 is the no-effect control and ±100 the full control effect
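Hydroperoxide product was detected by ferrous iron/xylenol orange as the 573 to 405 nm absorbance ratio. Arachidonic acid at 40 uM (final) was turned over for 30 min at room temperature by 150 nM human 12hLO, pH 7.0 Hepes buffer, after 15 min compound preincubation.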
JMJD2A Tudor: inhibitors of human JMJD2A Tudor domain; O75164; AlphaScreen JMJD2A-Tudor / H3K4me3 peptide binding; Potency, µM (doses to about 114 µM), inactives show at the highest dose activity change, negative = inhibition, hits mostly inhibitors; 390,000 compounds, 4.4% hits; AID 504339; further: on the % scale 0 is the no-effect control and ±100 the full control effect; nearly all actives have a fitted effect of over 50% in size
BAZ2B inh: inhibitors of human BAZ2B bromodomain; Potency, µM (top dose mostly 114 µM), inactives show at the highest dose activity change, negative = inhibition, most hits filed as inhibitors; 360,000 compounds, 4.4% hits; AlphaScreen BAZ2B-H3K14Ac peptide displacement; further: on the % scale 0 is the no-effect control and ±100 the full control effect; nearly all actives have a fitted effect of over 60% in size
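AlphaScreen luminescence quantifies BAZ2B engagement of H3K14Ac peptide; the protein and biotinylated peptide are both at 50 nM final, buffer PBS pH 7.4 with 0.01% Tween-20, all steps at room temperature.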
PLK1 PBD block: inhibitors of human PLK1 polo-box domain binding | P53350 | Plk1 PBD binding of FITC phosphopeptide, fluorescence polarization | AID 720504 | Potency, µM, for inactives: max response, negative = inhibition, usual class: inhibitors | 360,000 compounds, 2.8% hits; further: series mostly up to about 57 µM; on the % scale 0 is the no-effect control and ±100 the full control effect; nearly all actives have a fitted effect of over 65% in size
Active calls of the source: *; ? = inconclusive; . = no result shown; ! = a repeat was not active; [ ] = another dose, or the depositor's remark. The call rests on the fitted dose curve; in most records, active means well fitted curve in the direction sought with a large enough effect; inconclusive means small, poorly fitted or top-dose-only effect, or another doubt; inactive means no such curve, though single readings can be large; an effect the other way counts as inactive or inconclusive. Potency means the concentration at half of the fitted maximal effect.

SMILES | G9a block | HP1b binding inh | ALOX12 inh | JMJD2A Tudor | BAZ2B inh | PLK1 PBD block
Cc1ccc(N=C2NC(=O)/C(=C\c3ccco3)S2)cc1 | ? | -21% | ? | ? | 40µM* | -25%
CCOc1ccc(CNC(=O)CCCN2C(=O)C(c3ccccc3)Oc3cccnc32)cc1 (configuration not stated) | 10% | 65% | 14% | -13% | -12%[57.1 µM] | -16%
Cc1sc(NC(=S)NC(=O)c2ccco2)c(C(N)=O)c1C | 40µM* | 3% | -19% | -15%[11.4 µM] | -2% | ?
Cc1cc(N2CCN(C)CC2)nc2ccc(NC(=S)N3CCN(c4ccc(Cl)cc4)CC3)cc12 | 40µM* | -18% | -3% | -30% | -29% | -14%
COc1ccc(CC(=O)N/N=C/c2ccc(-c3ccc(F)cc3)o2)cc1OC | -1% | 25% | -2% | -18% | -34% | -2%
CC(C)OC(=O)CC(NC(=O)OC(C)(C)C)c1ccccc1 (configuration not stated) | 16% | 53% | -4% | -4% | 4% | -7%
O=C(NCc1ccco1)c1cc(NS(=O)(=O)c2cccc([N+](=O)[O-])c2)ccc1O | 50µM* | -24% | ? | -36% | ? | -12%
COc1cccc(C(=O)NCCS(=O)(=O)N(C)C2CCCCC2)c1 | 22µM* | 19% | -24% | -9% | -6% | -9%
Cc1ccccc1CSc1nnc(NC(=O)Cc2cccs2)s1 | 5% | 35% | -27% | -21% | 71µM* | -12%
COCC(C)NCC(=O)NC(C)CCc1ccccc1 (configuration not stated) | 8.9µM* | -32% | ? | 1µM* | 56µM* | -14%
COc1ccccc1Nc1nc(NCC(C)C)nc(N)c1[N+](=O)[O-] | ? | 7% | 88% | ? | ? | -2%
COc1ccc(-c2noc3c2-c2nc(-c4c(F)cccc4F)sc2CC3)cc1 | 32µM* | 15% | ? | -17% | -23% | -15%
COc1ccc(N2CCN(C(=O)c3cc4c(s3)-c3ccccc3OC4)CC2)cc1 | 10% | 31% | -15% | -6% | 9% | -16%
O=C(CNC(=O)C(c1ccccc1)c1ccccc1)OCc1ccccc1 | -5% | 73% | -10% | -1% | -13% | -7%
CC(=O)c1cccc(NC(=O)CCN2C(=O)C3CC=CCC3C2=O)c1 (configuration not stated) | -12%[59 µM] | 28% | -13% | -8% | 6% | -1%
O=C(NC1CCCCC1)C(c1ccc(-c2ccccc2)cc1)n1c(=O)c(-c2ccco2)nc2ccccc21 (configuration not stated) | . | . | 45µM* | . | . | ?
CCOC(=O)c1sc(NC(=O)c2cc(-c3cccc(O)c3)on2)c(C(=O)OCC)c1C | -4% | 52% | 12% | -17% | 4% | -5%
Cc1cc(Nc2ncc(Cl)cc2Cl)n(-c2ccccn2)n1 | 6%[59 µM] | 13% | 0%[57.4 µM] | 1% | 9% | 0%
CC1(C)[C@H](Cc2cc(CO)on2)C[C@@H]1NC(=O)c1ccco1 | . | . | 2%[176 µM] | . | . | .
O=C(Nc1ccccc1)C1CCN(S(=O)(=O)c2cccs2)CC1 | -3%[59 µM] | 32% | -27% | 4% | -1% | 5%
Cc1ccc(C)c(NC(=O)COc2coc(CN3CCc4ccccc43)cc2=O)c1 | ? | -9% | ? | -34% | ? | -6%
C=CCn1c(SCC(=O)c2ccc(O)c(O)c2)nnc1-c1ccccc1OC | 5µM* | 26% | ? | ? | 50µM* | 2%
CO/N=C\CC(=O)Nc1ccc(Cl)c(Cl)c1 | 21%[59 µM] | 55% | 40µM* | 2% | -3% | 2%
CCOC(=O)c1c(NC(=O)CSc2ncn[nH]2)sc(C(=O)N(C)C)c1C | 50µM* | 12% | 1% | -6% | 8% | -10%
CCN(C(=O)C(NS(=O)(=O)c1cccc2nsnc12)c1ccccc1)c1ccccc1 (configuration not stated) | 2.8µM* | 5% | ? | ? | . | .
SMILES | G9a block | HP1b binding inh | ALOX12 inh | JMJD2A Tudor | BAZ2B inh | PLK1 PBD block
O=c1[nH]c2cc3c(cc2cc1C(c1nnnn1CC1CCCO1)N1CCCCCC1)OCO3 (configuration not stated) | ? | . | . | . | -2% | .
CC(Nc1ccccc1CO)C(=O)Nc1cccc(Cl)c1Cl (configuration not stated) | -2% | 11% | 1% | -15% | -4% | -8%
Cc1cc(C)c2nc(C)cc(N/N=C/c3ccc(O)cc3)c2c1 | ? | 6% | ? | 50µM* | 40µM* | -21%
c1cc(CNc2ccc3c(c2)OCO3)ccn1 | 35µM* | -54% | -20% | ? | ? | -24%
COc1ccc(-c2c3c([nH]c(=S)c2C#N)CCC3)cc1 | ? | -16% | -22% | 45µM* | 1% | 7.5µM*
COC(=O)c1nc(NNC(=O)c2ccccc2)sc1-c1ccccc1 | ? | -13% | 0% | -29% | -1% | -7%
CCN1C(=O)/C(=C\c2cn(-c3ccccc3)nc2-c2cccnc2)SC1=S | 1% | 18% | -5% | -17% | -11% | 1%
O=C(Oc1ccc(-c2ccccc2)cc1)C1C2CCCCC21 (configuration not stated) | -1%[59 µM] | 58% | 11% | 22% | 6% | -10%
COc1ccc(C(c2nnnn2CC2CCCO2)N2CCN(c3ccc(F)cc3)CC2)cc1 (configuration not stated) | -48%[12.7 µM] | 40% | ? | -3%[11.4 µM] | 56µM* | 24µM*
CSCc1cc(N(C)c2ccccc2)nc(-c2ccccn2)n1 | ? | 19% | 10% | ? | ? | -6%
Ic1cn[nH]c1 | . | . | -6% | . | . | .
O=C(NCc1cccc(C(F)(F)F)c1)c1cccc(Cl)c1Cl | -4%[59 µM] | 40% | -9% | 16% | 15% | -3%
COc1ccc2c(c1)CCC/C2=N\Nc1nc(C(=O)NN)cs1 | -34% | 6% | 0% | -32% | -27% | 2%
CC1=NC(=O)C(N=Nc2ccccc2)N1c1ccccc1 (configuration not stated) | 8.9µM* | -32% | 84% | 11µM* | 8.9µM* | -4%
COc1cccc(N2CC(C(=O)Nc3ccc(F)cc3)CC2=O)c1 (configuration not stated) | 55% | 15% | ? | 2% | -24% | -17%
CCCCN(CCCC)CCNC(=O)CSCc1ccc(C)cc1 | 3.5µM* | -32% | -19% | 6.3µM* | 50µM* | -17%
CCOC(=O)c1c(-c2ccccc2)csc1NC(=O)c1cc(S(=O)(=O)N2CCOCC2)ccc1C | 32µM* | ? | -20% | -11% | 2% | ?
O=C(O)c1cccc(Cn2c(Cl)c(/C=N/NC(=O)c3ccc(O)cc3)sc2=O)c1 | ? | 10% | -3% | -11% | -14% | -18%
CCOc1ccc(-n2nc3ccc(NC(=O)CC)cc3n2)cc1 | 35µM* | -6% | 32% | ? | -26% | ?
O=C(N/N=C/c1cc(O)ccc1Br)c1cccnc1 | . | 42% | 3% | 45µM* | 7.1µM* | -6%
COc1ccc(-c2nnc3ccc(SCC(=O)N4CCCCC4)nn23)cc1OC | ? | 43% | -1% | -7% | 12% | -7%
Cc1occc1-c1nnc(SCC(=O)Nc2ccc3c(c2)OCO3)n1CC1CCCO1 (configuration not stated) | -2%[59 µM] | 14% | -6% | -9% | -3% | -4%
COc1ccc2c(c1)CCC1C2=NN(/C(C)=C\C(C)=O)C1c1ccc(F)cc1 (configuration not stated) | 16µM* | -20% | ? | 14µM* | 13% | 12µM*
O=C(NC1CCCc2ccccc21)c1cc(Cl)ccn1 (configuration not stated) | 25µM* | 3% | -14% | 30% | 2% | -12%
